In PubChem BioAssay:

assay: binders of probe aFST on microarray, primary screen, stem cell growth factor project, biochemical, small-molecule microarray, fluorescence 635/667 (AID 1086); settings: higher = more signal;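 further: score merges 667 nm fluorescence with signal-to-noise of each printed compound spot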

SMILES	composite z-score
COC(=O)[C@@]1(Cc2ccccc2)[C@H]2c3cc(C(=O)N4CCCC4)n(Cc4ccc(OC(F)(F)F)cc4)c3C[C@H]2CN1C(=O)c1ccccc1	1.73
CO[C@H]1O[C@H](CO)[C@@H](OC(=O)c2ccc(Br)cc2)[C@@H]2OC(=O)[C@H](Cc3cccc(Br)c3)C/C=C/C[C@@H](Cc3cccc(Br)c3)C(=O)O[C@@H]12	0.551
Cc1ccc(N2C(=O)c3ccccc3[C@](C)(C(=O)NC(C)C)[C@@H]2c2ccc(CO)cc2)nc1	-0.927
NC(=O)[C@@H]1[C@H]2C(=O)O[C@H](c3ccccc3)[C@H](c3ccccc3)N2[C@H](c2ccccc2OCCO)[C@@]12C(=O)Nc1ccc(C#CCCO)cc12	-0.0579
O=C1O[C@H](c2ccccc2)[C@H](c2ccccc2)N2[C@H]1[C@@H](C(=O)N1CCN(c3ncccn3)CC1)[C@]1(C(=O)Nc3ccc(C#CCCO)cc31)[C@H]2c1ccc(OCCO)cc1	1.35
CCCC=C(CCC)[C@@H](NS(=O)(=O)c1cccc2cccnc12)c1ccc(C(=O)OC)cc1	3.43
